The campaign covered roughly 69,000 compounds. About 8,600 (12%) showed an effect of 50% or more. The list comes from a sample in which strong results are over-represented; it also holds similar structures and randomly drawn compounds.
Test system: Plasmodium berghei
Assay: Screen against P. berghei liver stage (PbLuc), transformed with Luciferase, at 10uM
Assay type: functional, HepG2
Details: tested at 10 uM

Row | Compound | INHIBITION
1 | Fc1cnc(N2C[C@@H](OCC3CCOCC3)[C@H]3OCCC[C@H]32)nc1 | 44.4%
2 | Cc1ccnc(C2CCN(S(=O)(=O)c3cn(C)cn3)CC2)n1 | -10.5%
3 | Cc1noc(NC(=O)c2ccc(Br)cc2)n1 | 91.5%
4 | O=C(CCc1ccsc1)NC1CCN(c2cccc(F)c2)CC1 | 59.3%
5 | CNS(=O)(=O)c1cccc(C(C)NCc2ccsc2)c1 (centres undefined) | 36.3%
6 | COCc1ncn2c1CN(S(=O)(=O)Cc1ccc(C)cc1)CC2 | -0.55%
7 | O=S(=O)(c1cc(F)ccc1F)N1CCCC1c1ccncc1 (centres undefined) | 19.3%
8 | Cc1cc2c(=O)n3c(nc2s1)CCN(Cc1ccncc1)CC3 | 58.6%
9 | Cn1cc(CN2CCn3cc(CNC(=O)CC4CC4)nc3C2)cn1 | 33.4%
10 | Cc1ccc(C(=O)N2CCC3(CC2)NC(=O)CC3c2ccccc2)cn1 (centres undefined) | -16.2%
11 | COc1cccc(CNC(=O)c2cccnc2N)c1 | 0.207%
12 | Cc1ccc2c(c1)C(=O)NCC1(CCN(C(=O)c3cnccn3)CC1)O2 | -32.2%
13 | Cc1cnn(CC2CN(CCCS(=O)(=O)N(C)C)CCO2)c1 (centres undefined) | 77.8%
14 | CCCc1cc(C(=O)N2CCCC(n3ccnc3C)C2)[nH]n1 (centres undefined) | 10.8%
15 | CC(C(=O)Nc1cccc(Cl)c1)N1CCN(Cc2ncc[nH]2)CC1 (centres undefined) | 4.52%
16 | Cn1cc(C2=NOC(C(=O)NC3(c4ccccc4)CCCC3)C2)cn1 (centres undefined) | -6.975%
17 | Cc1ccccc1OC1(C(=O)O)CCN(C(=O)CCc2ccco2)CC1 | 39.3%
18 | COC(=O)COn1c(SC)nc2ccccc2c1=O | 48%
19 | Cc1ccc2c(c1)C(=O)NCC1(CCN(Cc3ccccc3)CC1)O2 | -6.92%
20 | CCOC(=O)c1cnn(C2CCN(C(=O)CC3CCCC3)CC2)c1N | 26.1%
21 | O=C(O)c1ccn(-c2ccccc2NS(=O)(=O)c2cccc(Cl)c2F)n1 | 32.9%
22 | CC(NC(=O)N1CCC(n2cncn2)CC1)c1ccc(F)cc1 (centres undefined) | 17.4%
23 | O=C(CCCN1CCCCC1)N[C@H](C(=O)O)c1cccc(F)c1F | 34.5%
24 | O=c1cc(N2CCCCC2)cnn1C[C@H](O)CO | 2.7%
25 | COc1nc2c(cc1C(=O)N1CCCC1c1ccccn1)CCC2 (centres undefined) | 1.74%

Row | Compound | INHIBITION
26 | CC(c1ccncc1)N(CCN(C)C)C(=O)Nc1ccc(Cl)cc1 (centres undefined) | 8.49%
27 | Cc1c(C(C)NCC2CCCC2)cnn1-c1ccc(F)cc1F (centres undefined) | 62.9%
28 | CC(=O)NC1CCN(C(=O)Nc2ccc(SC(F)F)cc2)CC1 | 73.5%
29 | O=C(C1CC=CC1)N1CC[C@@H](O)[C@H]1Cc1cccnc1 | 43%
30 | CC(C)c1nnsc1CNC(=O)C1CCCN(C(=O)N(C)C)C1 (centres undefined) | 53.5%
31 | O=C(NCCc1cnccn1)C1(N2CCCCC2)Cc2ccccc2C1 | 43.7%
32 | Cc1cnn(CCNCC(=O)NC(c2ccccc2)c2ccccc2)c1 | -18.9%
33 | Cn1nccc1NC(=O)Cn1ccc(-c2ccc3c(c2)OCO3)n1 | 43.4%
34 | O=S1(=O)[C@@H](c2ccccc2)[C@H](CO)CN1C1CC1 | -1.99%
35 | COCCSCC(=O)NC1(c2cccc(Br)c2)CC1 | 54.4%
36 | CCn1c(CN(C)C(=O)c2ccc(O)nc2)nc2ccccc21 | -82.4%
37 | Cc1ccc(-n2ncc(C(=O)NCC3CCS(=O)(=O)C3)c2C)cc1 (centres undefined) | -24.2%
38 | COc1cccc(-c2nnn(C3CCN(CC(F)(F)F)C3=O)n2)c1 (centres undefined) | -73.4%
39 | CC(C)(C(=O)N1CCC(C(N)=O)C1)c1ccccc1F (centres undefined) | 52.9%
40 | O=C(CO)N1CCC(c2ccnc(Nc3cc(C(F)(F)F)ccn3)n2)C1 (centres undefined) | 20.2%
41 | COCCN1CCCC12CCN(Cc1cccnc1OC)CC2 | 26%
42 | O=C(NCCO)Nc1c(F)cc(F)cc1-c1ccccc1 | 33%
43 | Cc1cc(Br)cnc1NCCN1CCC(N(C)C)CC1 | 64%
44 | COc1ccc(-c2nnsc2C(=O)N2CCC(C(N)=O)CC2)cc1 | 90.4%
45 | Cc1ccccc1C(=O)NC[C@@H]1CCN(C(=O)CN2CCCC2)C[C@H]1O | 44.3%
46 | Cc1nc(Nc2ccccn2)cc(N2CCN(S(C)(=O)=O)CC2)n1 | 53.2%
47 | Cc1ccc(-c2noc(CN3CCn4c(nnc4C4CC4)C3)n2)cc1 | -32.345%
48 | Cn1cccc1C(=O)N1CCC2(CCN2c2ncccn2)C1 (centres undefined) | 72.2%
49 | O=C(c1csc(-c2ccccn2)n1)N1CCCC1Cn1cccn1 (centres undefined) | 38.8%
50 | CCNC(=O)c1ccc(NC(=O)N(C)Cc2cc(C)on2)cc1 | -41.4%

Row | Compound | INHIBITION
51 | CC(C)NC(=O)c1csc(NC2CC2)n1 | 13.9%
52 | Cc1cc2c(=O)n3c(nc2s1)CCN(C(=O)c1ccn(C)n1)CC3 | 0.301%
53 | CCOCC(O)CN1CCN(C(=O)C2CCCC2)CC1 (centres undefined) | -19.4%
54 | CNC(=O)CCNC(=O)Nc1cccc(Cl)c1SC(F)F | 60.3%
55 | O=C(CSc1ccncc1)N1CCC2(CC1)c1ccccc1CC2O (centres undefined) | -16.8%
56 | COc1ccc(OCC2CCCN(c3nc(CO)cs3)C2)cc1 (centres undefined) | -3.43%
57 | Cc1nn(C)c(N2CCCN(C)CC2)c1CNC(=O)C(C)(C)C | -49.5%
58 | CCNc1ccnc(NC2CCN(CC(N)=O)CC2)n1 | -9.92%
59 | CCc1cnc(C)nc1N1CCN(C(N)=O)CC1 | 46.1%
60 | O=C(Cc1cccnc1)N1C[C@H]2CC[C@@H](C1)N(Cc1ccccc1)C2=O | 40.4%
61 | CC(C)(C)C(=O)NS(=O)(=O)c1ccc(C#N)cc1C(F)(F)F | 39.2%
62 | CC(C)=CCN1C(=O)[C@@H]2CC[C@H]1CN(c1ncccc1F)C2 | 12.7%
63 | CC(CNC(=O)Nc1ccc(F)cc1Br)N1CCOCC1 (centres undefined) | 46.6%
64 | O=C1CCC2(CCN(c3cccc(C(F)(F)F)n3)CC2)CN1CCO | 47.9%
65 | COCC(c1cccc(C(F)(F)F)c1)N(C)C(=O)c1cc(C)no1 (centres undefined) | -16.4%
66 | Cn1cc(C2CN(C(=O)Cc3coc(-c4ccccc4)n3)CCO2)cn1 (centres undefined) | 53.9%
67 | Cc1cccc(CN2CC[C@@H]3[C@@H]2CCN3C(=O)Cc2ccsc2)n1 | 63.8%
68 | CC(C)(C)Oc1ccccc1CNC(=O)C1CCCOC1 (centres undefined) | 29.8%
69 | CS(=O)(=O)N1C[C@H]2N(c3ncccn3)CCC[C@@]2(C(=O)NCC2CC2)C1 | 35.8%
70 | Cc1cccc(S(=O)(=O)NC(=O)CCc2cscn2)c1 | 18.6%
71 | CC(C)C(NCc1ccc(Cn2cncn2)cc1)c1ccc(F)cn1 (centres undefined) | 71.2%
72 | Cc1c(Cl)cccc1NC(=O)c1nc[nH]n1 | -1.16%
73 | Cn1cnc(S(=O)(=O)NCC(O)c2ccc3c(c2)CCO3)c1 (centres undefined) | 25.3%
74 | O=C(COC1CCCCC1)N1CCCC(n2ccnc2)C1 (centres undefined) | -29.8%
